# From PubChem
# Six1-Eya2 inh: qHTS Assay for Inhibitors of the Six1/Eya2 Interaction | Homeobox protein SIX1 (Homo sapiens) + Protein phosphatase EYA2 (Homo sapiens), … | AlphaScreen GST-Six1/His-Eya2 binding, biochemical; active compounds read low | activity change, % (test concentration not listed) | hit rate 0.56% among 360,000; in the data active = activity change below about -65%; inconclusive = mostly about -30% to -63%
#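 AlphaScreen luminescence read after one hour at 37 °C in darkness. Pin-transferred compounds met GST-Six1 and His-Eya2 protein (5X stock 250 nM/500 nM) plus glutathione donor and Ni-chelate acceptor beads (5X, 50 ug/mL).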
# CtBP-E1A inh: qHTS Assay for Inhibitors of the CtBP/E1A Interaction; CtBP / adenovirus E1A interaction (AlphaScreen); AlphaScreen GST-E1A/His-CtBP binding, 1536-well; active compounds read low; activity change, % (concentration not given with the values); hit rate 0.49% among 340,000; in the data active = activity change below about -65%; inconclusive = mostly about -30% to -63%
#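 Homogeneous bead-based format: GST-tagged E1A captured on glutathione donor beads, His-tagged CtBP on nickel acceptor beads; compounds precede bead addition by 2 h at 37 °C.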
# TDP1 cell noCPT: qHTS for Inhibitors of human tyrosyl-DNA phosphodiesterase 1 (TDP1): qHTS in cells in absence of CPT. hit rate 15% among 420,000. Potency, µM (top dose mostly 46.2 µM), for the others: at the top dose activity change, negative = growth inhibition, usual class: inhibitors. DT40 Tdp1-/- hTDP1 cells, no CPT, ATP luminescence, 48 h. AID 686978, 2013; note: potency is the fitted concentration of half-maximal effect; nearly all actives have a fitted effect of over 55% in size
#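 Readout: luminescence from CellTiter-Glo after 30 min in the dark at RT. Cells: DT40 Tdp1-/- with stable hTDP1, 400/well. Exposure: compounds alone, ≥48 hr, 37 °C.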
# IL-1B inflam inh: qHTS for Inhibitors of Inflammasome Signaling: IL-1-beta AlphaLISA Primary Screen; activity change, % at 57.5 µM; AID 743279, 2014; THP-1 LPS/ATP IL-1B secretion, AlphaLISA, 16 h; active compounds read low; hit rate 4.7% among 360,000; in the data active = activity change below about -50%; inconclusive = mostly about -30% to -49%
#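 THP-1 cells pretreated 1 hr with compounds (up to 57.5 uM final), then stimulated with LPS (250 ng/mL final) plus ATP (1.25 mM final); secreted IL-1B measured by AlphaLISA after 16 hr, decreased signal indicating inhibition.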
# DT40 TDP1 CPT: qHTS for Inhibitors of human tyrosyl-DNA phosphodiesterase 1 (TDP1): qHTS in cells in presence of CPT; chicken DT40 Tdp1-/-;hTDP1 cells + 20 nM CPT, ATP luminescence, 48 h; Potency, µM (doses to about 46.2 µM), for the others: at the top dose activity change, negative = growth inhibition, most hits filed as inhibitors; hit rate 12% among 420,000; note: potency is the fitted concentration of half-maximal effect; nearly all actives have a fitted effect of over 55% in size
#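 Chicken DT40 Tdp1-/- cells stably complemented with human TDP1 were seeded at 400 cells/well in medium containing 20 nM camptothecin, exposed to pin-transferred compounds, and grown at 37 °C for at least 48 hr. Viability was read as ATP luminescence.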
# TDP1 inh: qHTS Assay for Inhibitors of Tyrosyl-DNA Phosphodiesterase (TDP1). Tyrosyl-DNA phosphodiesterase 1 (Homo sapiens), Q9NUW8. recombinant TDP1, AlphaScreen DNA substrate cleavage. AID 485290, 2010. hit rate 0.28% among 350,000. Potency, µM (doses to about 130 µM), inactives show top-dose activity change, negative = inhibition, most hits filed as inhibitors; note: potency is the fitted concentration of half-maximal effect; nearly all actives have a fitted effect of over 40% in size
# Target sequence (Q9NUW8 whole entry, looked up): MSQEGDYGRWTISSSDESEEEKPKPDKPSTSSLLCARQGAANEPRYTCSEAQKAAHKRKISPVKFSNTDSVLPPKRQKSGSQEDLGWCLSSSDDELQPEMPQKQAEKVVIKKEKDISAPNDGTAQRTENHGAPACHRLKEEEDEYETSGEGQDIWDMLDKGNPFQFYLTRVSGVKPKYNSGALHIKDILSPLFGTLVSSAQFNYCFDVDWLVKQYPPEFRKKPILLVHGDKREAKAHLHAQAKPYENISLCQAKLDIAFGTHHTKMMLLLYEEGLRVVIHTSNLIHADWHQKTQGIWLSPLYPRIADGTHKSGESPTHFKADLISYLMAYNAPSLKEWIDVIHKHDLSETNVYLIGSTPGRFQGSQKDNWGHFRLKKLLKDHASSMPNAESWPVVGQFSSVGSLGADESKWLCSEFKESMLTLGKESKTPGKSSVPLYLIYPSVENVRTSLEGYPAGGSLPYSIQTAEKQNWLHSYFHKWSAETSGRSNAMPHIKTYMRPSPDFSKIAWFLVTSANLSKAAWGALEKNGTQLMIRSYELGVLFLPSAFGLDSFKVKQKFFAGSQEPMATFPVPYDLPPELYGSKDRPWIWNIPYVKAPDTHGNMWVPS
#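 Recombinant human Tdp1 (E. coli-expressed, 1 nM final) preincubated with compounds 15 min at room temperature, then 5'-biotin/3'-phosphotyrosine-FITC DNA substrate (15 nM final) added for 5 min. AlphaScreen beads (10 ug/ml final) added 10 min; cleavage lowers signal.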
# An asterisk follows results filed as active; i = inactive; ? = inconclusive; · = no result shown; [ ] = another dose, or the depositor's remark. A selection: hits, their analogues and other compounds. The true share with any hit is near 18%. Unless noted, calls come from the whole dose curve; as a rule, active = well fitted curve in the direction sought with a large enough effect; inconclusive = small, poorly fitted or top-dose-only effect, or another doubt; inactive = no such curve, though single readings can be large; an effect the other way counts as inactive or inconclusive. % is set by controls: 0 for no effect and ±100 for the full control effect.
SMILES,Six1-Eya2 inh,CtBP-E1A inh,TDP1 cell noCPT,IL-1B inflam inh,DT40 TDP1 CPT,TDP1 inh
NCCCNCCCCNC(=O)C(O)NC(=O)CCCCCCN=C(N)N (configuration not stated),·,·,1.2µM*,·,1.2µM*,·
Cc1ccccc1N=C1NC(=O)/C(=C/c2cccnc2)S1,7,·,?,0,-14%,8%
CC1CCN(C(=O)Cn2c3ccc(F)cc3c3nc4n(c(=O)c32)CCCS4)CC1,-4,·,?,-4,?,2%
COc1ccc(C(C(=O)NCc2ccccc2)n2c(-c3ccccn3)nc3ccccc32)cc1 (configuration not stated),-6,-4,?,-16,16µM*,·
O=C(NC1CC1)c1ccc(Cn2c(SCc3ccc(F)cc3)nc3cccnc32)cc1,·,·,-29%,·,-30%,7%
Cc1nc(-c2cccc(NC(=O)c3cccs3)c2)cs1,-10,-12,?,11,-23%,-6%[56.1 µM]
Cc1ccc(N=Nc2ccc(O)c(/C=N\NC(=O)c3ccc(N)cc3)c2)cc1C,0,4,13µM*,87,10µM*,-2%
O=C(Nc1cccnc1)c1scc2c1OCCO2,3,2,-14%,-8,-7%,-4%
O=C(NCc1ccccc1)c1cc2ccc(O)cc2oc1=O,6,-6,?,12,?,3%
CCN(CC)C(=O)c1cc2cc([N+](=O)[O-])ccc2s1,1,0,-24%,-11,-28%,1%
Cc1ccccc1CN1CCN(CC(=O)NCCCN2CCN(c3ccc(F)cc3)CC2)C1=O,2,-7,13µM*,?,16µM*,6%
CCn1c(Cc2ccc(OC)cc2)nnc1SCC(=O)NC1CC1,6,1,21%,11,14%,3%
CCOc1cc(C2c3c(oc4ccccc4c3=O)C(=O)N2c2nccs2)ccc1O (configuration not stated),5,-2,?,13,?,·
CCCCN(C(C)=O)c1c(CC)nc2ccc(C(=O)NCCOc3ccc(OC)cc3)cn12,0,-2,13µM*,-5,?,·
CC1CC(C)CN(CCCNC(=O)CC2Oc3ccccc3NC2=O)C1 (configuration not stated),7,-24,0%,30,13%,5%
Cc1oc(-c2ccc(Cl)cc2)nc1CSCC(=O)NC1CCN(Cc2ccccc2)CC1,-1,1,?,-61*,?,3%
Cc1c(C(=O)Nc2ccc3c(c2)CCC3)cccc1[N+](=O)[O-],-3,3,?,-16,1%,0%
O=C(CNC(=O)C(c1ccccc1)c1ccccc1)OCC(=O)c1cccc2ccccc12,·,·,20µM*,·,?,0%
O=C(NCc1ccc(Cl)cc1)c1ccccc1CCc1ccccc1,28,37,-30%,-18,-12%,-2%
CCOC(=O)c1ccc(-c2c(-c3ccc4c(c3)OCO4)noc2-c2ccsc2)cc1F,1,1,?,21,?,·
Cc1ccc(-c2noc(CN(C3CCCCC3)S(=O)(=O)c3ccc(F)cc3)n2)cc1,·,·,18µM*,·,?,-2%
COc1ccc(/C=N\NC(=O)c2ccccc2F)cc1COc1ccc(F)cc1,-1,-6,?,35,?,0%
COC(=O)c1c(C)oc2ccc(N(C(=O)c3ccncc3)S(=O)(=O)c3ccccc3)cc12,-25,-22,23µM*,0,?,6%
O=C(Cc1ccccc1C(=O)O)Nc1cccc2ccccc12,2,-5,-1%,16,-12%,0%
COc1cccc(CNC(=O)c2ccc3c(c2)nnn3C2CCCC2)c1,·,·,-26%,·,?,3%
SMILES,Six1-Eya2 inh,CtBP-E1A inh,TDP1 cell noCPT,IL-1B inflam inh,DT40 TDP1 CPT,TDP1 inh
CCCN(C(=O)Cn1c(=O)oc2cc(Cl)ccc21)c1ccc(C(C)C)cc1,·,·,?,·,21µM*,0%
COc1ccc(-c2nnc(SCC(=O)NNC(=O)c3ccc(C)cc3)o2)cc1,4,-11,-15%,36,-9%,3%
O=C(CSc1nnc(CNc2ccc(Cl)cc2)o1)Nc1nc2c(s1)CCCC2,-1,12,?,-16,15µM*,13%
CC(C)CC(=O)Nc1ccc2oc(-c3ccncc3)nc2c1,-5,-3,-29%,-21,-29%,9%
CCOc1ccc(/C=N/n2cc(-c3ccccc3)[nH]c2=S)cc1,?,?,5.2µM*,-15,2.6µM*,5%
CC1CCc2sc(C(=O)Nc3ccc(C(N)=O)cc3)cc2C1 (configuration not stated),7,2,-5%,-70*,5%,0%
CSc1ccc(NC(=O)Nc2ccccc2C(N)=O)cc1,-1,·,?,0,13µM*,-11%
Clc1ccc(/C=C/c2ccnc3ccccc23)c(Cl)c1,·,·,3.5µM*,·,5.6µM*,·
CCNc1nc(NCC)n2c(SCC(=O)Nc3ccccc3)nnc2n1,3,-1,-3%,-4,2%,5%
COCn1c(-c2ccc(OC)cc2)nc2ccccc21,0,2,-27%,-20,-11%,-2%
Cc1ccc(NC(=O)CC2SC(=O)NC2=O)cc1 (configuration not stated),-2,6,5.8µM*,-4,2.6µM*,-1%
Oc1ccc(Br)cc1-c1cc(-c2ccc(Cl)cc2)n[nH]1,-5,-2,?,-14,21µM*,2%
C=CCN1C(=O)C2C(C(=O)NCc3ccccc3)C3(C)C=CC2(O3)C1C(=O)NC(C)(C)C (configuration not stated),3,3,1%,10,-9%,4%
COc1cccc(NC(=S)N2CCC(Cc3ccccc3)CC2)c1,-13,-2,?,-23,21µM*,3%
COc1ccc(NC(=O)c2cc3c(s2)-c2c(C)cccc2OC3)c(OC)c1,·,·,23µM*,·,?,-3%
